According to the supplement of paper PMC10849652:
Of roughly 7,900 targets only a part is listed; those with a hit were picked by preference. About 0.6% of all pairs of compound and target were hits. Values without a mark were called inactive.

Assays:
Test in all cases: log2 fold change, soluble protein after heating vs DMSO (PISA); higher = thermal stabilisation; K562 cells, 10 uM, 30 min; active = over 0.2 and 3.5 SD of the protein, either way, in both replicates (recomputed)
[1] = compound: CC[C@@H]1C(=O)N(C)c2cnc(Nc3ccc(C(=O)NC4CCN(C)CC4)cc3OC)nc2N1C1CCCC1
How it was run: (§1)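 K562 cells (2×10^6 cells/mL) were treated with 10 μM compound for 30 min, and aliquots were heated for 3 min over 48°C-58°C. Pooled aliquots were extracted in PBS with 0.5% NP-40 at 4°C, and the supernatant after 21,000xg for 90 min was measured by TMTpro 16plex LC-MS/MS with channel sums equalised. Reported thermal stability, relative to control samples and from duplicates, is a log2 fold change.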

volasertib = compound: CC[C@@H]1C(=O)N(C)c2cnc(Nc3ccc(C(=O)N[C@H]4CC[C@H](N5CCN(CC6CC6)CC5)CC4)cc3OC)nc2N1C(C)C [volasertib]
How it was run: as §1

[2] = compound: CC[C@H](C)N1C=C(C2=C(C=C(C=C21)C3=CN=C(C=C3)N4CCNCC4)C(=O)NCC5=C(C=C(NC5=O)C)C)C
How it was run: as §1

epoxomicin = compound: CC[C@H](C)[C@@H](C(=O)N[C@@H]([C@@H](C)O)C(=O)N[C@@H](CC(C)C)C(=O)[C@]1(CO1)C)NC(=O)[C@H]([C@@H](C)CC)N(C)C(=O)C [epoxomicin]
How it was run: as §1

[3] = compound: CCn1c(C(=O)N(C2CC2)C2CC2)cc2c3c(ncn3C)c(Nc3cc(C)n(C)n3)nc21
How it was run: as §1

[4] = compound: CCn1cc(-c2ccnc3[nH]c(-c4cccc(CN(C)C)c4)cc23)c(-c2ccc(NC(=O)N(C)C)cc2)n1
How it was run: as §1

[5] = compound: CN(C)CC(=O)Nc1ccc2[nH]c(=O)c3ccccc3c2c1
How it was run: as §1

rosiglitazone = compound: CN(CCOC1=CC=C(C=C1)C[C@H]2C(=O)NC(=O)S2)C3=CC=CC=N3 (racemic) [rosiglitazone]
How it was run: as §1

[6] = compound: CN1C2=C(C3=C1C(=O)N(N=C3)CC4=CC(=CC=C4)N)SC(=C2)S(=O)C
How it was run: as §1

[7] = compound: CN1CCC(CNc2ccc3ncc(-c4cccc(OC(F)(F)F)c4)n3n2)CC1
How it was run: as §1

saracatinib = compound: CN1CCN(CCOc2cc(OC3CCOCC3)c3c(Nc4c(Cl)ccc5c4OCO5)ncnc3c2)CC1 [saracatinib]
How it was run: as §1

sotrastaurin = compound: CN1CCN(c2nc(C3=C(c4c[nH]c5ccccc45)C(=O)NC3=O)c3ccccc3n2)CC1 [sotrastaurin]
How it was run: as §1

alvocidib = compound: CN1CC[C@H](c2c(O)cc(O)c3c(=O)cc(-c4ccccc4Cl)oc23)[C@H](O)C1 [alvocidib]
How it was run: as §1

Tubastatin A = compound: CN1CCc2c(c3ccccc3n2Cc2ccc(C(=O)NO)cc2)C1 [Tubastatin A]
How it was run: as §1

[8] = compound: CNC(=O)C1=CC=CC=C1NC2=NC(=NC=C2Cl)NC3=C(C=C(C=C3)N4CCOCC4)OC
How it was run: as §1

defactinib = compound: CNC(=O)c1ccc(Nc2ncc(C(F)(F)F)c(NCc3nccnc3N(C)S(C)(=O)=O)n2)cc1 [defactinib]
How it was run: as §1

rucaparib = compound: CNCc1ccc(-c2[nH]c3cc(F)cc4c3c2CCNC4=O)cc1 [rucaparib]
How it was run: as §1

[9] = compound: CNc1nc(-c2ccc3c(N)n[nH]c3c2)cc(N2C[C@@H](C(=O)NC3CCCCC3)CC[C@H]2C)n1
How it was run: as §1

encorafenib = compound: COC(=O)N[C@@H](C)CNc1nccc(-c2cn(C(C)C)nc2-c2cc(Cl)cc(NS(C)(=O)=O)c2F)n1 [encorafenib]
How it was run: as §1

[10] = compound: COC(=O)[C@H](CCSC)NC(=O)C1=C(C=C(C=C1)NC[C@H](CS)N)C2=CC=CC=C2
How it was run: as §1

UniProt Q99986, sequence (Q99986 whole entry, looked up): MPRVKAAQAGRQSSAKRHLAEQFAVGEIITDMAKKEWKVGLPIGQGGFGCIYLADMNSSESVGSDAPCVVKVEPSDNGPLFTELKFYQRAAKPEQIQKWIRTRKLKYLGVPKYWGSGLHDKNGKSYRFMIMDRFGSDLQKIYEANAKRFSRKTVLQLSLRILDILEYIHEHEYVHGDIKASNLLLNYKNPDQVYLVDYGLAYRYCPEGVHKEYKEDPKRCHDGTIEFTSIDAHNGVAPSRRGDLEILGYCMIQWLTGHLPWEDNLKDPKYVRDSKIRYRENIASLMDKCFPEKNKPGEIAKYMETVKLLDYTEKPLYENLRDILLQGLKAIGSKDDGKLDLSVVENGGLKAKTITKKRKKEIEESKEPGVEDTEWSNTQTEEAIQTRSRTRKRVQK
UniProt Q7Z392, sequence (Q7Z392 whole entry, looked up): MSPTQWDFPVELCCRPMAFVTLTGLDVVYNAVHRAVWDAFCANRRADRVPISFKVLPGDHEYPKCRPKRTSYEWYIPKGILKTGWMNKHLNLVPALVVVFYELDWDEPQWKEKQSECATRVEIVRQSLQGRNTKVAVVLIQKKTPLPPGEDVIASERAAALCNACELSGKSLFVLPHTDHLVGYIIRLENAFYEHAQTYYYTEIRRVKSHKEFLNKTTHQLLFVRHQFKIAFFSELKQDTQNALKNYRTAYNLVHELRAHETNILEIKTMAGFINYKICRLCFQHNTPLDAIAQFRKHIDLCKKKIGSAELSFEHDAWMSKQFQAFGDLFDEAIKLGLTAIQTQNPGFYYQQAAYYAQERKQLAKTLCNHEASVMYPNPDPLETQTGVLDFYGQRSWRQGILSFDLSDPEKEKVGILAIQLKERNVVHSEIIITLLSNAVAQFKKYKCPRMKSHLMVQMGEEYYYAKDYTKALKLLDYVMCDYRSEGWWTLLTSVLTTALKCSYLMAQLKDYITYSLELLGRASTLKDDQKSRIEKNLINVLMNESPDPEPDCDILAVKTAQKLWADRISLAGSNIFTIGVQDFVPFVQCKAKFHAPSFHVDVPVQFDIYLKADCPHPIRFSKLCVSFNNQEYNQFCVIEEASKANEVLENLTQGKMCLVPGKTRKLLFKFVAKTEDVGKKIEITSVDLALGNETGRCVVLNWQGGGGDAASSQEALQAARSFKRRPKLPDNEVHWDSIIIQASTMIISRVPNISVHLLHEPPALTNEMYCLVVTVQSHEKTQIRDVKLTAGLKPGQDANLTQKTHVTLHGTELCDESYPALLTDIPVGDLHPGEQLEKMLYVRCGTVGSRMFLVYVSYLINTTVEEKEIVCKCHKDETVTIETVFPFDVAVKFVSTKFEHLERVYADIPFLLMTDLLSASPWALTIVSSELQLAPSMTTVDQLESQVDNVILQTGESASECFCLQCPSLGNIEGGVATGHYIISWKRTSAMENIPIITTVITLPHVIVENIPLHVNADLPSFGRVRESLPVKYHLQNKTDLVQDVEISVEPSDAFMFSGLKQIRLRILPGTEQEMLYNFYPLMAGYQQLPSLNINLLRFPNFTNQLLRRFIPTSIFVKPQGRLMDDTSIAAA
UniProt Q9NQH7, sequence (Q9NQH7 whole entry, looked up): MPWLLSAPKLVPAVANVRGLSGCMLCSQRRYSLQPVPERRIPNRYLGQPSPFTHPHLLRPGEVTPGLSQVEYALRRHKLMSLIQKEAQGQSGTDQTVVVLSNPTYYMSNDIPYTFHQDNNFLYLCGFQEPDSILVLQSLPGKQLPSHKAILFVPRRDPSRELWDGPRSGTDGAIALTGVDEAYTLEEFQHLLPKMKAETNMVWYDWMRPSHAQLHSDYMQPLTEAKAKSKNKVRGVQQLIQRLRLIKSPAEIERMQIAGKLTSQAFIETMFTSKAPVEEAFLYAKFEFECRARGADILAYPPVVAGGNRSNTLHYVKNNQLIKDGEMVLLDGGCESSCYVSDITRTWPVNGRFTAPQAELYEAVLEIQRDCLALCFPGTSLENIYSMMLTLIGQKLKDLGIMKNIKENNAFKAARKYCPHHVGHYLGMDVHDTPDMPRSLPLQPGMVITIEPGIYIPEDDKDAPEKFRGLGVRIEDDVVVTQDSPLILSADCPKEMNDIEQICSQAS
UniProt Q8N3P4, sequence (Q8N3P4 whole entry, looked up): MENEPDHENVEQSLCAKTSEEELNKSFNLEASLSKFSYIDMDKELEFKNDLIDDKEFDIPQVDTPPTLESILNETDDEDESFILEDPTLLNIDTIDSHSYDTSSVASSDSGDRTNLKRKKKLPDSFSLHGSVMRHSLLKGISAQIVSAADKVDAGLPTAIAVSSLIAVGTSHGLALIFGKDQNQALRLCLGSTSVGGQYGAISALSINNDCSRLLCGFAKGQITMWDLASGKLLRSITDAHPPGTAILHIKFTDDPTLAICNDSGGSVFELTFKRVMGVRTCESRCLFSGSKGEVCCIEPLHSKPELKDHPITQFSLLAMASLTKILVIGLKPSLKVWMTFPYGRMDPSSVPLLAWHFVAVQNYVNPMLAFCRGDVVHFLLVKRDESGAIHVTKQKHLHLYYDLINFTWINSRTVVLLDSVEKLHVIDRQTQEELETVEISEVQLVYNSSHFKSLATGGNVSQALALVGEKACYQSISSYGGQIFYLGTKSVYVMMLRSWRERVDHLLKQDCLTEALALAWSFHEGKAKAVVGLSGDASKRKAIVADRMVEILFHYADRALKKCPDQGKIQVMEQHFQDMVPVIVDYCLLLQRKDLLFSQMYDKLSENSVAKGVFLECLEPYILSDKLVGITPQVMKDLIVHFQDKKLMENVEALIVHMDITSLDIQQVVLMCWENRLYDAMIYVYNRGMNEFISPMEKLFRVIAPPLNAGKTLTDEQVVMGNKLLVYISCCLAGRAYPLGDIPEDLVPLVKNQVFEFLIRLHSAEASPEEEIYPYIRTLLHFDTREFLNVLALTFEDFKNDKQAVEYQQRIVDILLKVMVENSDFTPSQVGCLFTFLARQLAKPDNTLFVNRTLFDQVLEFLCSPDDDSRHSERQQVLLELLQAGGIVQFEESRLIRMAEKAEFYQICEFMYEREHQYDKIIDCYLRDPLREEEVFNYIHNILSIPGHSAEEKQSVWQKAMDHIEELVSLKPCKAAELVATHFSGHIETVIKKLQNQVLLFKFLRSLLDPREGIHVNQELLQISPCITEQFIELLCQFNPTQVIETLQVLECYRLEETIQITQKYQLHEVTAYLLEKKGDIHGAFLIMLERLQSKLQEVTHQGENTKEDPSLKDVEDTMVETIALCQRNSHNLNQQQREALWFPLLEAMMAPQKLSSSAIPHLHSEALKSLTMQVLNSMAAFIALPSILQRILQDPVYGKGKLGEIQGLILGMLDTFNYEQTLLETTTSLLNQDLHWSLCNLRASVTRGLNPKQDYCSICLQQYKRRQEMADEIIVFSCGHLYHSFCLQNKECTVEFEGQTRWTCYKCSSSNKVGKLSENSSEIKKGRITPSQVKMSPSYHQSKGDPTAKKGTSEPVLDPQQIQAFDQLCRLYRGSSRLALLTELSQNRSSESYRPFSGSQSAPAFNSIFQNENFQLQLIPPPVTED
UniProt Q92973, sequence (Q92973 whole entry, looked up): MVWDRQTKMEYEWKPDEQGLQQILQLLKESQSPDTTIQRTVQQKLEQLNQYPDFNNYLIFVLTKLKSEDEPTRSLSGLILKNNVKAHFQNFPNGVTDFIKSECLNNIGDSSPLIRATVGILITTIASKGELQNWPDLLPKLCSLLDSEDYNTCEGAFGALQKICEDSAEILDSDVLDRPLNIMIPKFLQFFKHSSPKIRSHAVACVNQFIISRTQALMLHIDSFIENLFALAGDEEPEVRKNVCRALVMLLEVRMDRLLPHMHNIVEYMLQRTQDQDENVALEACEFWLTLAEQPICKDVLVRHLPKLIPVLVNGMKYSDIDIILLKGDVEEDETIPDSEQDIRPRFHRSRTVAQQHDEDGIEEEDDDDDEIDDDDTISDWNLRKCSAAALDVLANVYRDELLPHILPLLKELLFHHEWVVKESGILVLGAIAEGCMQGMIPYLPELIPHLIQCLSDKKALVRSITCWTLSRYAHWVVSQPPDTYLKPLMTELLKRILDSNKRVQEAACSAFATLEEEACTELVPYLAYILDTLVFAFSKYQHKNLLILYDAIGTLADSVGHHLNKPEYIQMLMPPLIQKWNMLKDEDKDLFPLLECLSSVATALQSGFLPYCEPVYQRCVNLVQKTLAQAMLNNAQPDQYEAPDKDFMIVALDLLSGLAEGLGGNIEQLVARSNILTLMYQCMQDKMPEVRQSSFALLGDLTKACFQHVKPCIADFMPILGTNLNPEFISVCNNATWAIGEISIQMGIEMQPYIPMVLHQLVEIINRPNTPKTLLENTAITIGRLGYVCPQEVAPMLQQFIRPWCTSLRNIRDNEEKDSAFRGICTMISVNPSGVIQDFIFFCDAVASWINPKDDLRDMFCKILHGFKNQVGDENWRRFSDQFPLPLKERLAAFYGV
UniProt Q6VEQ5, sequence (Q6VEQ5 whole entry, looked up): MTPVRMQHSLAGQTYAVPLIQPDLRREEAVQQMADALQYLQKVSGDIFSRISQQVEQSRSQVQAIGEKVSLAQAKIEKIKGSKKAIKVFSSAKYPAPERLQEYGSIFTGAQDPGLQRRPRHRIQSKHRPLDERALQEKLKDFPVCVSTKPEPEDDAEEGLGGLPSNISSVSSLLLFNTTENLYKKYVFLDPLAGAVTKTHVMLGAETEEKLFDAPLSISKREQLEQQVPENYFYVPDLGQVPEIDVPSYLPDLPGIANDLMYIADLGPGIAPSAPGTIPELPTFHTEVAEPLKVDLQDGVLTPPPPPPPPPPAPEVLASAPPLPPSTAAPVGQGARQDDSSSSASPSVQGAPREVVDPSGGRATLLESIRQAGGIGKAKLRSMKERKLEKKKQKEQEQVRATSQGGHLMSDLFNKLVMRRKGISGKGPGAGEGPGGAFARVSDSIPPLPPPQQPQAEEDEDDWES
UniProt Q96AJ9, sequence (Q96AJ9 whole entry, looked up): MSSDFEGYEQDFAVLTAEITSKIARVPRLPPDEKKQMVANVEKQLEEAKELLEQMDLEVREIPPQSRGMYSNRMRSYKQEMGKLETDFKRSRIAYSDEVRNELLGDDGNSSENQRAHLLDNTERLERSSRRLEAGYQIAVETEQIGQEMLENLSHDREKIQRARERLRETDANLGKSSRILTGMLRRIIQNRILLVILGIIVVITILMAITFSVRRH

Target	log2 fold change [1]	log2 fold change (volasertib)	log2 fold change [2]	log2 fold change (epoxomicin)	log2 fold change [3]	log2 fold change [4]	log2 fold change [5]	log2 fold change (rosiglitazone)	log2 fold change [6]	log2 fold change [7]	log2 fold change (saracatinib)	log2 fold change (sotrastaurin)	log2 fold change (alvocidib)	log2 fold change (Tubastatin A)	log2 fold change [8]	log2 fold change (defactinib)	log2 fold change (rucaparib)	log2 fold change [9]	log2 fold change (encorafenib)	log2 fold change [10]
VARS2, A0A0G2JL52	-0.024	0.001	0.08	0.011	0.006	-0.013	0.007	0.03	-0.016	-0.126	0.007	-0.019	-0.005	-0.026	-0.019	-0.005	0.02	0.012	-0.004	-0.041
TRAPPC11 (UniProt Q7Z392)	-0.045	-0.275 (active)	0.015	0.016	-0.049	-0.032	0.032	-0.027	0.004	-0.127	-0.043	-0.041	-0.085	0	-0.028	-0.075	0.051	-0.027	0.035	-0.031
WASH2P (UniProt Q6VEQ5)	-0.071	-0.163	0.024	0	0.002	0.037	0.021	0.033	0.012	-0.067	0.009	-0.08	-0.018	-0.059	0.02	-0.004	-0.011	-0.037	0.004	0.007
UPF3B (UniProt Q9BZI7)	0.146	0.333	0.059	-0.388	0.084	0.271	-0.1	-0.094	0.28	0.341	-0.099	0.002	0.423	0.114	0.045	0.413	0.286	0.035	0.108	0.007
TMEM164 (UniProt Q5U3C3)	-0.01	-0.145	-0.01	0.082	0.045	-0.053	0.07	0.135	-0.001	-0.021	-0.13	0.197	0.025	0.012	0.033	0.06	-0.233	0.061	0.211	-0.003
UBE4A isoform 2 (UniProt Q14139)	-0.126	-0.584 (active)	0.123	0.087	-0.114	-0.055	0.053	0.05	0.159	-0.436 (active)	-0.024	-0.148	0.145	-0.009	0.006	-0.017	0.021	-0.079	0.03	-0.078
TOP2A isoform 4 (UniProt P11388)	0.198	0.226	0.106	-0.231	0.052	0.156	-0.194	-0.169	0.526	0.128	-0.168	0.006	0.261	0.103	0.102	0.438	0.434	0.273	0.288	-0.086
VPS39 (UniProt Q96JC1)	-0.206	-0.354 (active)	0.054	-0.017	-0.033	-0.091	0.022	0.044	0.008	-0.187	0	-0.097	-0.035	0.033	-0.015	-0.068	0.039	0.005	-0.006	-0.03
VPS11 (UniProt Q9H270)	-0.284 (active)	-0.53 (active)	0.14	0.025	-0.097	-0.074	0.059	0.077	0.03	-0.244	-0.003	-0.08	-0.061	0.004	-0.018	-0.066	0.082	-0.021	0.023	-0.01
TMEM189-UBE2V1 (UniProt I3L0A0)	0.054	0.056	-0.137	-0.023	-0.003	0.048	0	0.04	-0.035	-0.009	0.041	0.157	0.016	-0.007	-0.004	-0.014	-0.059	-0.038	0	0.018
TRIP10 (UniProt Q15642)	-0.024	-0.11	0.047	0.034	-0.051	-0.051	0.04	0	-0.036	-0.056	0.036	-0.014	-0.011	0	0.027	-0.029	0.006	0.046	0.038	-0.005
VPS8 (UniProt Q8N3P4)	-0.087	-0.647 (active)	0.079	-0.015	-0.068	-0.038	0.001	0.118	-0.023	-0.332 (active)	-0.009	-0.096	-0.038	0.09	0.002	-0.171	0.023	-0.015	0.093	-0.078
USP48 isoform 8 (UniProt Q86UV5)	-0.55 (active)	-0.84 (active)	0.144	-0.058	-0.03	-0.047	0.195	0.064	-0.013	-0.459	-0.037	-0.403	-0.358	0.197	0.016	-0.462	-0.085	-0.044	0.065	-0.081
VRK1 (UniProt Q99986)	-0.184	-0.159	0.102	0.169	-0.107	-0.06	0.135	0.105	-0.028	-0.03	-0.057	0.152	0.285	0.07	0.05	-0.041	0.048	0.108	0.043	-0.04
TTC4 (UniProt O95801)	-0.173	-0.316 (active)	0.103	0.054	-0.025	-0.039	0.061	0.052	-0.02	-0.11	-0.09	-0.11	-0.146	0.055	0.078	-0.169	0.04	0.051	0.049	-0.055
WARS2 (UniProt Q9UGM6)	-0.07	-0.323 (active)	0.099	0.016	0.043	-0.03	0.043	0.074	-0.055	-0.099	-0.037	0.014	-0.08	-0.04	0.018	-0.065	0.04	0.006	-0.011	-0.057
TRAPPC2L (UniProt Q9UL33)	-0.109	-0.065	0.008	0.06	-0.076	-0.042	0.128	0.053	0.007	0.001	-0.07	-0.101	-0.015	0.011	-0.376 (active)	-0.032	0.03	-0.026	0.012	-0.042
TOE1 (UniProt Q96GM8)	0.067	0.154	-0.023	-0.148	-0.067	0.035	-0.043	-0.03	0.107	0.35 (active)	0.025	-0.016	0.221	0.031	0.122	0.193	-0.066	0.05	0.017	0.05
WASHC3 (UniProt Q9Y3C0)	-0.015	-0.066	-0.058	0.067	-0.025	0.007	-0.002	0.026	-0.03	-0.245 (active)	0.055	0.026	0.077	0.054	0.004	-0.02	-0.022	-0.02	-0.005	0.008
TTI1 (UniProt O43156)	-0.208	-0.431 (active)	0.08	-0.024	-0.083	-0.038	0.048	0.04	0.134	-0.134	-0.065	-0.128	0.017	-0.007	-0.058	-0.046	0.237	0.053	0.068	0.004
VTI1A (UniProt Q96AJ9)	0.051	-0.002	-0.026	0.006	0.039	0.068	0.028	-0.017	0.01	-0.219 (active)	0.101	0.027	-0.002	-0.028	0.095	-0.03	-0.058	-0.042	-0.001	0.07
XPNPEP3 (UniProt Q9NQH7)	0.046	0.075	0.069	0.075	0.01	-0.076	-0.004	-0.002	-0.022	0.012	0.022	-0.017	-0.029	-0.021	0	-0.033	-0.018	-0.035	-0.005	0.038
TNPO1 (UniProt Q92973)	-0.182	-0.379 (active)	0.046	-0.016	0.021	-0.025	0.018	0.012	-0.019	-0.055	0.034	-0.062	-0.141	-0.064	-0.013	-0.123	-0.04	0.009	0.029	0.006
USP7 (UniProt Q93009)	-0.045	-0.215	0.101	0.02	-0.12	-0.164	0.097	0.116	-0.005	-0.351 (active)	-0.087	-0.083	-0.147	0.023	-0.106	-0.104	0.03	0.152	0.057	-0.06
